Experiment [1] deals with 3',5'-cyclic-AMP phosphodiesterase 4B (Homo sapiens) (UniProt Q07343). Description: qHTS Assay for Inhibitors of PDE-IV (AID 607; active = well fitted activation curve with a large enough effect in the main read-out, with a control signal flat, not every such curve was filed as active). An outline of the steps: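 ACTOne HEK293 cells carry a modified cAMP-gated CNG channel and express endogenous PDE4; plated 1000 cells/well, compounds up to 22.9 uM final. Membrane-potential dye fluorescence (ex 535/em 590) was read; parental cells received 10 uM forskolin + 100 uM RO 20-1724.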
3',5'-cyclic-AMP phosphodiesterase 4B (Homo sapiens), sequence (Q07343 whole entry, looked up): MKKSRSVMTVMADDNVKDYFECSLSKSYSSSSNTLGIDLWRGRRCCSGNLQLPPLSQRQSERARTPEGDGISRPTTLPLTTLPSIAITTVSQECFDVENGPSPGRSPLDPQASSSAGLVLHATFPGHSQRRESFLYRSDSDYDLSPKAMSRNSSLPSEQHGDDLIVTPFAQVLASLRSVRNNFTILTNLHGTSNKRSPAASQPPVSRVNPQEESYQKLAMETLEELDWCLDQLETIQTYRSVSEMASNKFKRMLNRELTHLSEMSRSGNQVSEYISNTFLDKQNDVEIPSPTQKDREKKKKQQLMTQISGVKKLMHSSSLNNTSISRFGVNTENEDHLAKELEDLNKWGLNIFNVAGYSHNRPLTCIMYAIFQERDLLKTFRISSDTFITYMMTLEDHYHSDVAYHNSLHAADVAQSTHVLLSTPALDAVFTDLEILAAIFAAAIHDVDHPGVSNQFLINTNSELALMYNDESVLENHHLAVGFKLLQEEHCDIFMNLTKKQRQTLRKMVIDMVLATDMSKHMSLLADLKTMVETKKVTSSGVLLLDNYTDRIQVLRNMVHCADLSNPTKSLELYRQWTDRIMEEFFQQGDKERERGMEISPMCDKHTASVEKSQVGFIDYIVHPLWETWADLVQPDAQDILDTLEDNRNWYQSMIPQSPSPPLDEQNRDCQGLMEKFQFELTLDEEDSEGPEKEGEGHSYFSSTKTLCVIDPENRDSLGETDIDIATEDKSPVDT

The target in experiment [2] is Cytochrome P450 2C9 (Homo sapiens) (UniProt P11712). Description: qHTS Assay for Inhibitors and Substrates of Cytochrome P450 2C9 (AID 883). Also: potency is read from the fitted curve at half-maximal effect; nearly all actives have a fitted effect of over 60% in size. The method in brief: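 Luminescent read-out of deoxyluciferin hydroxylation, normalized to 57uM sulphaphenazole (AC100). Reaction: 10nM enzyme, 100uM Luciferin-H (equal to KM), 25mM KPO4, 10 min compound preincubation, then 60 min with NADPH regeneration, both at 37C.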
Cytochrome P450 2C9 (Homo sapiens), sequence (P11712 whole entry, looked up): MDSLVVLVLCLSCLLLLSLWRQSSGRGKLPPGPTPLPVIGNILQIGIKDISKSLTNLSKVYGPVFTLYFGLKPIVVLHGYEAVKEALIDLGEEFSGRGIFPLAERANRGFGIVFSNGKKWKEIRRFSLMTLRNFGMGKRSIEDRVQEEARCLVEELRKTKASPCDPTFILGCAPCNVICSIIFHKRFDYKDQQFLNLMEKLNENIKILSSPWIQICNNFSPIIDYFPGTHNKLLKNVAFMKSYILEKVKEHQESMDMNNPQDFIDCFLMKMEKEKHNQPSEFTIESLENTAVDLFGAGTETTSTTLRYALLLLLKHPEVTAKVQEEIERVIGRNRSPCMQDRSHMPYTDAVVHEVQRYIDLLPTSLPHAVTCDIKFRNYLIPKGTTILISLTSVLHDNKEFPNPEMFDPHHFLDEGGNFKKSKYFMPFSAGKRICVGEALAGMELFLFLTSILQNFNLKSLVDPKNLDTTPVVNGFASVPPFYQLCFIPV
Background: In qHTS, concentration-response curves come from the screen itself.

Experiment [3] deals with Cytochrome P450 2C19 (Homo sapiens) (UniProt P33261). Description: qHTS Assay for Inhibitors and Substrates of Cytochrome P450 2C19 (AID 899). Also: nearly all actives have a fitted effect of over 60% in size. Also: potency is read from the fitted curve at half-maximal effect. The method in brief:
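Luminescence readout of luciferin formed from 10uM Luciferin-H EGE (KM level) by 5 nM CYP2C19 in 50mM KPO4. 60 min NADPH-driven reaction at 37C after 10 min compound preincubation; data scaled to 57uM ketoconazole inhibition.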

Experiment [4] deals with Cytochrome P450 2D6 (Homo sapiens) (UniProt P10635). Description: qHTS Assay for Inhibitors and Substrates of Cytochrome P450 2D6 (AID 891).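 Also: luciferin methyl ether substrate demethylated by CYP2D6 with NADPH regeneration; nearly all actives have a fitted effect of over 60% in size.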 An outline of the steps:
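Human CYP2D6 (5 nM) with 30 uM Luciferin-ME EGE (at Km) in 100 mM KPO4, compound preincubated 10 min, then NADPH regeneration system for 60 min at room temperature. Luciferin read by luminescence; normalized to 1.43 uM quinidine.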

The target in experiment [5] is Lethal(3)malignant brain tumor-like protein 1 (Homo sapiens) (UniProt Q9Y468). Description: qHTS Assay for the Inhibitors of L3MBTL1: Hit Validation (AID 540279). Also: potency is read from the fitted curve at half-maximal effect; nearly all actives have a fitted effect of over 70% in size. As to conditions: L3MBTL1 methyl-lysine binding inhibition, biochemical qHTS. The method in brief: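 AlphaScreen displacement: 50 nM L3MBTL1 bound to 75 nM biotin-H3K9me1 peptide for 30 min, compound added for 30 min at room temperature, then beads at 10 ug/mL final for 30 min in the dark. Cefsulodin titration served as intraplate control.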
Lethal(3)malignant brain tumor-like protein 1 (Homo sapiens), sequence (Q9Y468 whole entry, looked up): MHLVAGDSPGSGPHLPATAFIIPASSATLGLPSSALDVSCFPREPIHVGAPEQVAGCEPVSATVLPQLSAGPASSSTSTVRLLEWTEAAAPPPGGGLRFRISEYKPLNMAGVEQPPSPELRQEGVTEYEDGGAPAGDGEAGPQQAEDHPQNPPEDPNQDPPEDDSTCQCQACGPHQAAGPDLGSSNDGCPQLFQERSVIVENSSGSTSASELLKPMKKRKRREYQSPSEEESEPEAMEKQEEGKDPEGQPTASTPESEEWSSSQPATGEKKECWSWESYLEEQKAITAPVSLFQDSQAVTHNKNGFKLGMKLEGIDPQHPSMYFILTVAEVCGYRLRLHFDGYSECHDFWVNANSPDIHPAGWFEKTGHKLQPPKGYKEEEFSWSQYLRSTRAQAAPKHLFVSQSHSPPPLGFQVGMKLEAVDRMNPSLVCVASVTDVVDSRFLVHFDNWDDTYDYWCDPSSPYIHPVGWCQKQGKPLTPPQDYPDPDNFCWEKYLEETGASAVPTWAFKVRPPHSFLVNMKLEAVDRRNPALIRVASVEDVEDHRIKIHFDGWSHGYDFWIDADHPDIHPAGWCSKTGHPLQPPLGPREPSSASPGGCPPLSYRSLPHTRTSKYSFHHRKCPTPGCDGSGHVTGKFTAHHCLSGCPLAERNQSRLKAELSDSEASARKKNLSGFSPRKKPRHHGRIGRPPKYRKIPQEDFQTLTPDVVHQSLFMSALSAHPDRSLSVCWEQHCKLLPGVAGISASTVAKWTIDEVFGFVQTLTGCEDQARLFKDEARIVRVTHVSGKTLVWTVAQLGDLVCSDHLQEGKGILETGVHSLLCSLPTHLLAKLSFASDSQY

The target in experiment [6] is DNA polymerase kappa (Homo sapiens) (UniProt Q9UBT6). Description: qHTS for Inhibitors of Polymerase Kappa: Confirmatory Assay for Cherry-picked Compounds (AID 720501). Also: potency is read from the fitted curve at half-maximal effect. The conditions noted are these: purified Pol-kappa, fluorescent strand-displacement substrate. An outline of the steps:
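Strand-displacement fluorescence read-out: TAMRA reporter released from a BHQ-2-quenched template, measured at 525/598 nm over a 10 min kinetic window. Substrate was 50 nM final; enzyme was 10 nM Pol-kappa, preincubated 15 min at room temperature with compound.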

Experiment [7] concerns the target DNA polymerase eta (Homo sapiens) (UniProt Q9Y253). Description: qHTS for Inhibitors of Polymerase Eta: Confirmatory Assay for Cherry-picked Compounds (AID 720502). Also: potency is read from the fitted curve at half-maximal effect. The conditions noted are these: Pol eta primer extension, TAMRA/BHQ fluorescence, 10 min. An outline of the steps:
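Plates with 10 nM enzyme and compound stood 15 min at room temperature before substrate addition (50 nM final). Displacement of the TAMRA reporter from the BHQ-2 template was tracked for 10 min.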

Experiment [8] in a line: MultiTox-Fluor Cytotoxicity Assay - LYMP1-001 - Dead Cells (AID 946).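 Also: potency is read from the fitted curve at half-maximal effect; cells exposed to compound for 16 h.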 The method in brief: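 AC50 from Hill fit of concentration-response; data normalized to DMSO (basal) and 15 uM tetraoctylammonium bromide (100%). LYMP1-001 lymphoblastoid cells, 2500/well, 16 hr compound at 37 C; dead-cell protease fluorescence, Ex/Em 485/520.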
Experiment [9] is described as follows: MultiTox-Fluor Cytotoxicity Assay - LYMP1-001 - Live Cells (AID 947). Also: potency is read from the fitted curve at half-maximal effect.
The nature of experiment [10]: MultiTox-Fluor Cytotoxicity Assay - LYMP1-003 - Live Cells (AID 962).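 Also: potency is read from the fitted curve at half-maximal effect; cells exposed to compound for 16 hours at 37 °C.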 An outline of the steps:
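Cells plated at 2500 per well and incubated 5 hr; compounds added and incubated 16 hr at 37 C; MultiTox-Fluor reagent added for 60 min at room temperature; fluorescence of liberated AFC measured at 405/510 nm.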

Experiment [11] in a line: Cell Viability - LYMP1-003 - Assay at 24 hr (AID 963). Also: potency is read from the fitted curve at half-maximal effect. An outline of the steps:
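Acute toxicity in LYMP1-003 lymphoblastoid cells: 24 hr compound treatment at 37 C, ATP measured with CellTiter-Glo after 30 min at room temperature. AC50 derived by fitting the Hill equation to qHTS titrations.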

Experiment [12] can be described thus: Cell Viability - LYMP1-003 - Assay at 40 hr (AID 964). Also: potency is read from the fitted curve at half-maximal effect; nearly all actives have a fitted effect of over 60% in size. An outline of the steps: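 This qHTS cytotoxicity screen treats human lymphoblastoid cells (LYMP1-003) with compounds for 40 hr and quantifies cellular ATP via luciferase luminescence.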
Experiment [13] in a line: Cell Viability - LYMP2-005 (AID 967). Also: potency is read from the fitted curve at half-maximal effect. The method in brief:
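CellTiter-Glo luminescence (cellular ATP) read-out; LYMP2-005 lymphoblastoid cells, 2500/well, 5 h pre-incubation, then 24 h compound exposure at 37 C in complete medium. Tetraoctylammonium bromide positive control; AC50 by standard Hill fit.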

Experiment [14] is described as follows: Cell Viability - LYMP2-026 (AID 989). Also: potency is read from the fitted curve at half-maximal effect; nearly all actives have a fitted effect of over 50% in size. An outline of the steps:
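Concentration-dependent loss of intracellular ATP in human lymphoblastoid cells after 24 hr at 37 C, quantified by luciferase luminescence. AC50 derived from standard Hill equation.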

The nature of experiment [15]: Cell Viability - LYMP1-002 - Assay at 24 hr (AID 993). Also: potency is read from the fitted curve at half-maximal effect. The method in brief:
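qHTS, LYMP1-002 lymphoblastoid, 24 h cpd, 37 C, CellTiter-Glo ATP luminescence; AC50 via Hill eq.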

Experiment [16] in a line: Cell Viability - LYMP1-002 - Assay at 40 hr (AID 994). The method in brief: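 Viability in the human lymphoblastoid line was measured as intracellular ATP via CellTiter-Glo after 40 hr compound exposure. Tetraoctylammonium bromide served as positive control.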
Experiment [17] deals with Nuclear receptor ROR-gamma (Homo sapiens) (UniProt P51449). Description: qHTS assay for small molecule antagonists of the retinoid-related orphan receptor gamma (ROR-gamma) signaling pathway (AID 651802). The method in brief:
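Antagonism is scored as a fall in luminescence from a RORE-luciferase reporter in CHO cells expressing ROR under a TET-inducible promoter, measured 16hr after doxycycline induction in the presence of compound.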

The nature of experiment [18]: Cell Viability - LYMP2-009 (AID 968). Also: potency is read from the fitted curve at half-maximal effect; nearly all actives have a fitted effect of over 55% in size.
A short description of experiment [19]: Cell Viability - LYMP2-025 (AID 976). Also: potency is read from the fitted curve at half-maximal effect. The method in brief:
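In qHTS format, LYMP2-025 lymphoblastoid cells in complete culture medium received compound for 24 hr; ATP-based CellTiter-Glo signal gave viability, with AC50 derived by Hill equation.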

The nature of experiment [20]: Cell Viability - LYMP2-002 (AID 977). Also: potency is read from the fitted curve at half-maximal effect. An outline of the steps: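 Cytotoxicity is scored as concentration-dependent loss of cellular ATP in a human lymphoblastoid line after 24 hr compound treatment at 37 C. AC50 is obtained by modelling concentration-response data with the Hill equation.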

Inconclusive results are not listed. The list shows a part of the results. Calls of active or inactive are those of the source. Unless noted, calls follow the shape of the dose curve; as a rule, active = well fitted curve in the direction sought with a large enough effect; inconclusive = small, poorly fitted or top-dose-only effect, or another doubt; inactive = no such curve, though single readings can be large; an effect the other way counts as inactive or inconclusive.

Cytochrome P450 2C19 (Homo sapiens), sequence (P33261 whole entry, looked up): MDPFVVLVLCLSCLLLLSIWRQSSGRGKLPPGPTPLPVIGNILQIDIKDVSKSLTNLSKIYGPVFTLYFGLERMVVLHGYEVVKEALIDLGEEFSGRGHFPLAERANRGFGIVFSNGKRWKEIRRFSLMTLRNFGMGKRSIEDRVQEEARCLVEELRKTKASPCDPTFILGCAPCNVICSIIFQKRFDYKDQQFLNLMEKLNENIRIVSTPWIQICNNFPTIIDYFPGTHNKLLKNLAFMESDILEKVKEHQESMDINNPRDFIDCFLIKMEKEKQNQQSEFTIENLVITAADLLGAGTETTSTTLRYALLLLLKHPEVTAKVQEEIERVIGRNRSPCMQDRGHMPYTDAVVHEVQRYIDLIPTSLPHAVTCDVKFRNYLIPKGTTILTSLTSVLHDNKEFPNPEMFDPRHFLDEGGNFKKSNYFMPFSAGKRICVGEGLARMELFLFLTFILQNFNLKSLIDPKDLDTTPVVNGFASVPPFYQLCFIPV
Nuclear receptor ROR-gamma (Homo sapiens), sequence (P51449 whole entry, looked up): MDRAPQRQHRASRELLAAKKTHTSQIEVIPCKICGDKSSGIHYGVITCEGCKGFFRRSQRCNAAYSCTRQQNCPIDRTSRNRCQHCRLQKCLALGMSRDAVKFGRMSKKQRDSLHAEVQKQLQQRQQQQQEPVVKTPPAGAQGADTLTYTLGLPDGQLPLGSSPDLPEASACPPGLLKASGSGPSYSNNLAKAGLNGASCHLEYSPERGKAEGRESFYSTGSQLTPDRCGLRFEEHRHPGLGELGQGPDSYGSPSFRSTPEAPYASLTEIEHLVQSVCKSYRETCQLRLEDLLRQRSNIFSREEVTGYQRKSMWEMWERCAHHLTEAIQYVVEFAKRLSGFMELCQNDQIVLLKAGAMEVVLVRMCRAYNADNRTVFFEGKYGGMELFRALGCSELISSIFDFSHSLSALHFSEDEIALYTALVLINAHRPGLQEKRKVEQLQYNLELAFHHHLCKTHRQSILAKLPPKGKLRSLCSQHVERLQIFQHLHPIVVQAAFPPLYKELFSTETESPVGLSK
DNA polymerase eta (Homo sapiens), sequence (Q9Y253 whole entry, looked up): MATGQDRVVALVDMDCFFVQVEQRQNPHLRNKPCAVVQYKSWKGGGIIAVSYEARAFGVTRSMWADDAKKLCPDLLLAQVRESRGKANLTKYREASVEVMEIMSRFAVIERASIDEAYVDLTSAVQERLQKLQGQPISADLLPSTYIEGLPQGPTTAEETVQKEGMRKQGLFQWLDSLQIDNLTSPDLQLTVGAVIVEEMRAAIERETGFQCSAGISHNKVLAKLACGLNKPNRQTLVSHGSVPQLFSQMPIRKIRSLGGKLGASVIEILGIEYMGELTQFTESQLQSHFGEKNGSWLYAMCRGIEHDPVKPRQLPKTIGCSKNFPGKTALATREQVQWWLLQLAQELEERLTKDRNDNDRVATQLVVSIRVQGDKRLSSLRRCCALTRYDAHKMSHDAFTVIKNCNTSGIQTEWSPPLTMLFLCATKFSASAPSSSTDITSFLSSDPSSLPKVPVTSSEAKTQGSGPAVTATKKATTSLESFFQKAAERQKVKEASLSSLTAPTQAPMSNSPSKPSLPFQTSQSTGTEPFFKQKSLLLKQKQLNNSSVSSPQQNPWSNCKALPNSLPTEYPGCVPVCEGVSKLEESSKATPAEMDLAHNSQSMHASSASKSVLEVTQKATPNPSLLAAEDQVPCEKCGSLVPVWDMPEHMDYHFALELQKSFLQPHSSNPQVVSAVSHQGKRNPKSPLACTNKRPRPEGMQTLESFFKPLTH
Cytochrome P450 2D6 (Homo sapiens), sequence (P10635 whole entry, looked up): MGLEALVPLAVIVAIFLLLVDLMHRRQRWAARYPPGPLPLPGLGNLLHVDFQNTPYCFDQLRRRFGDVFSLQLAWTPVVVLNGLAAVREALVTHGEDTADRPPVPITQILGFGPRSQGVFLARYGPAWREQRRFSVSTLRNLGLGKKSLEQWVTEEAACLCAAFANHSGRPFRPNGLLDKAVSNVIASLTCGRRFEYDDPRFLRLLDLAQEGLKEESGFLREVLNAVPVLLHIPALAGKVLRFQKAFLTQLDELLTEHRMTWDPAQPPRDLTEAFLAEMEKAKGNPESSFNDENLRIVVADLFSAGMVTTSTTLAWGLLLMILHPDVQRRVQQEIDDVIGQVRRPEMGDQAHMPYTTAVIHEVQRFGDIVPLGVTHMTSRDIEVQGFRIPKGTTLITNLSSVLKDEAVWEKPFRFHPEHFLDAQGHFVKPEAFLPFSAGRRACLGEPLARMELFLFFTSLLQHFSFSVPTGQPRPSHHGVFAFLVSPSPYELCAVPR

`COC(=O)[C@@H]1C[C@H]1[C@@H](NP(=O)(c1ccccc1)c1ccccc1)c1ccccc1`: the molecule was called inactive in experiment [1].

As for `C=C(CC1(C(C)NP(=O)(c2ccccc2)c2ccccc2)CC1)c1ccccc1` (stereo not given), the Potency in [2] was 7.94 µM (active).

For the molecule `COc1ccc2c(c1OC)C(=O)O[C@@H]2[C@H]1c2cc3c(cc2CCN1C)OCO3`, the Potency in [3] is 3.16 µM (active).

Turning to `C[C@@H]1O[C@H](O[C@H]2C[C@@H](O)[C@]3(CO)[C@H]4[C@H](O)C[C@]5(C)[C@@H](C6=CC(=O)OC6)CC[C@@]5(O)[C@H]4CC[C@]3(O)C2)[C@@H](O)[C@H](O)[C@H]1O`, the Potency entry in experiment [4] and in experiment [3] was “inactive” each time.

Consider `Cc1cc(/C=C2/C(=O)NC(=O)N(Cc3ccco3)C2=O)c(C)n1-c1ccc(C(=O)O)cc1`, for which the Potency in experiment [5] was 9.47 µM (active); in [6], 18.9 µM (active); in experiment [7], 60.1 µM (active).

`C=CC(=O)OCC(CO)(COC(=O)C=C)COC(=O)C=C`: the Potency was 7.94 µM (active) in [8]; 6.31 µM (active) in experiment [9]; 3.98 µM (active) in experiment [10]; 6.31 µM (active) in [11]; 3.98 µM (active) in experiment [12]; 2.51 µM (active) in experiment [13]. Further, the Potency is 6.31 µM (active) in experiment [14], 3.98 µM (active) in [15], 5.01 µM (active) in experiment [16] and 4.22 µM (active) in experiment [17].

With `O=Nc1ccc(Nc2ccccc2)cc1`, the Potency in [8] was 5.01 µM (active); in experiment [9] it was 7.94 µM (active); in [10], 6.31 µM (active); in experiment [11] it was 10 µM (active); in experiment [12], 7.94 µM (active); in experiment [13], 10 µM (active). Further, the Potency is 7.94 µM (active) in experiment [18]; 10 µM (active) in experiment [19]; 5.01 µM (active) in experiment [20]; 6.31 µM (active) in [14]; 7.94 µM (active) in experiment [15]; 12.6 µM (active) in experiment [16]. In addition, the Potency in [17] is 7.5 µM (active).

Turning to `c1cc(OCC2CO2)cc(OCC2CO2)c1` (stereo not given), the Potency in experiment [18] was 39.8 µM (active); in [19] it was 50.1 µM (active); in experiment [20], 39.8 µM (active); in experiment [14], 39.8 µM (active).

The record behind these values is PubChem BioAssay (NCATS).
